From PubChem
Only a selection was taken, and hits are over-represented in it overall.
12-LOX inh – ALOX12 (human) lipoxygenase inhibition; purified 12hLO, xylenol orange hydroperoxide absorbance; 1.1% of 580,000 active; P18054; Potency, µM (highest dose often 108 µM), for the others: top-dose activity change, negative = inhibition, most hits filed as inhibitors; further: potency means the concentration at half of the fitted maximal effect
Target sequence (P18054 whole entry, looked up): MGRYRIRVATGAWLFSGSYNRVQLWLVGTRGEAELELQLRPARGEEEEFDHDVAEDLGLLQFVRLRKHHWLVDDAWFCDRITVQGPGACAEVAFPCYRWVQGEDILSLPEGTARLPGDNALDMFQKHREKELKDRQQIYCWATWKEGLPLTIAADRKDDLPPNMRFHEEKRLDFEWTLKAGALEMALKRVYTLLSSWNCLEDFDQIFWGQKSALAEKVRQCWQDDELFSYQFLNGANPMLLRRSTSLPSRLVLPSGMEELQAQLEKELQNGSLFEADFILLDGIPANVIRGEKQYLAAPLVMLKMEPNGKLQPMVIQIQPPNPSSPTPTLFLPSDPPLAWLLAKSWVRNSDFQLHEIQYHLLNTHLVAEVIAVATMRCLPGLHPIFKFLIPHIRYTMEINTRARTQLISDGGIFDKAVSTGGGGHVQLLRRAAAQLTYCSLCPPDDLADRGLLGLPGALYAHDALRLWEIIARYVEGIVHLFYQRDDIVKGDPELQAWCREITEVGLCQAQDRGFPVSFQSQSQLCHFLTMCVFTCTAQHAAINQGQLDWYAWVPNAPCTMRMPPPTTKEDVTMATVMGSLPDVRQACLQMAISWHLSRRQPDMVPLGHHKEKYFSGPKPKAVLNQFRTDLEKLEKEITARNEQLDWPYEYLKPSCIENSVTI
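Hydroperoxide product was detected by ferrous iron/xylenol orange as the 573 to 405 nm absorbance ratio. Arachidonic acid at 40 uM (final) was turned over for 30 min at room temperature by 150 nM human 12hLO, pH 7.0 Hepes buffer, after 15 min compound preincubation.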
HT1080 IDH1KD tx – toxicity to HT-1080 IDH1 knockdown cells (counter line). 2% of 360,000 active. Potency, µM (series often up to 46.1 µM), without a hit: at the top dose activity, negative = toxicity, most hits filed as cytotoxic. AID 686971. HT-1080 IDH1 knockdown viability, ATP luminescence, 48 h;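 further: potency means the concentration at half of the fitted maximal effect; 0% = DMSO wells and -100% = cell-free medium wells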
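Viability of IDH1-knockdown HT-1080 fibrosarcoma cells was assessed by CellTiter-Glo after 48 h at 37 °C with titrated compound; concentration-effect curves were classified by fit quality and response size.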
HT1080NT lethal – kills 2HG-producing HT-1080-NT fibrosarcoma cells; HT-1080-NT fibrosarcoma viability, CellTiter-Glo ATP luminescence, 48 h; Potency, µM (top dose mostly 46.1 µM), without a hit: top-dose activity, negative = less viability, hits mostly cytotoxic; 1.6% of 360,000 active; AID 686970;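 further: NT is the 2HG producing partner of a matched IDH1 knockdown line; potency means the concentration at half of the fitted maximal effect; 0% = DMSO-treated cells and -100% = media-only wells without cells; nearly all actives have a fitted effect of over 55% in size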
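Viability by CellTiter-Glo luminescence after 48 h compound exposure at 37C of HT-1080-NT cells (750/well, RPMI, 5% FBS). % activity scaled between DMSO wells and medium-only wells, then curve-fitted and categorized by curve class.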
TDP1 cell noCPT – qHTS for Inhibitors of human tyrosyl-DNA phosphodiesterase 1 (TDP1): qHTS in cells in absence of CPT. DT40 Tdp1-/- hTDP1 cells, no CPT, ATP luminescence, 48 h. Potency, µM (doses to about 46.2 µM), without a hit: at the highest dose activity change, negative = growth inhibition, actives largely listed as inhibitors. 15% of 420,000 active; further: potency means the concentration at half of the fitted maximal effect; nearly all actives have a fitted effect of over 55% in size
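Growth kinetics read by CellTiter-Glo luminescence after ≥48 hr at 37 °C. Cells: DT40 Tdp1-/- stably carrying human TDP1, 400 per well, compound exposure in the absence of CPT (DMSO vehicle).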
TDP1 cell CPT – growth inhibition of DT40 Tdp1-/-;hTDP1 cells with camptothecin (screen for TDP1 inhibitors); chicken DT40 Tdp1-/-;hTDP1 cells + 20 nM CPT, ATP luminescence, 48 h; Potency, µM (doses to about 46.2 µM), for inactives: at the top dose activity change, negative = growth inhibition, usual class: inhibitors; 12% of 420,000 active; further: potency means the concentration at half of the fitted maximal effect; nearly all actives have a fitted effect of over 55% in size
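Chicken DT40 Tdp1-/- cells complemented with human TDP1, 400 cells/well, exposed to compounds plus 20 nM camptothecin for at least 48 h at 37 C; viability read as ATP content by CellTiter-Glo luminescence.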
IL1B secr inh – inflammasome signaling inhibition, IL-1 beta readout; activity change, % at 57.5 µM; 4.7% of 360,000 active; THP-1 LPS/ATP IL-1B secretion, AlphaLISA, 16 h; stronger effect = lower value; in the data active means activity change below about -50%; inconclusive means mostly about -30% to -49%
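THP-1 cells pretreated 1 hr with compounds (up to 57.5 uM final), then stimulated with LPS (250 ng/mL final) plus ATP (1.25 mM final); secreted IL-1B measured by AlphaLISA after 16 hr, decreased signal indicating inhibition.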
* marks the source's active call; other numbers are inactive results; i = inactive; ? = inconclusive; / = no result given; ! = not active in a repeat; [ ] = remark or other dose. Unless noted, the call rests on the fitted dose curve; in most records, active means well fitted curve in the direction sought with a large enough effect; inconclusive means small, poorly fitted or top-dose-only effect, or another doubt; inactive means no such curve, though single readings can be large; an effect the other way counts as inactive or inconclusive. Unless noted, on the % scale 0 is the no-effect control and ±100 the full control effect.

SMILES	12-LOX inh	HT1080 IDH1KD tx	HT1080NT lethal	TDP1 cell noCPT	TDP1 cell CPT	IL1B secr inh
CN1C(=O)CCCCC1C(=O)N1CCCCC1 (centres undefined)	2%	/	/	/	/	/
CCOC(=O)[C@]12CCCC=C1N(CCc1ccc(OC)c(OC)c1)C(=O)[C@H](CC(=O)NCc1ccccc1)C2	-16%	6%	-7%	13µM*	16µM*	?
CCN(CC)c1ccc(N=C2C=CC(=O)C=C2NC(C)=O)cc1	?	-18%	-8%	2.9µM*	5.2µM*	-72*
CCC(CC)C(=O)Nc1c(C(=O)N2CCN(c3ccccc3)CC2)oc2ccccc12	-2%	-24%	?	8.2µM*	21µM*	-13
Cc1cn(-c2cccnc2)c(C)c1CNC[C@H]1O[C@@H](n2cnc3c(N)ncnc32)[C@H](O)[C@@H]1O	3%	0%	5%	9.2µM*	18µM*	28
O=C(Nc1ccc(Cl)c(Cl)c1)c1n[nH]c(=O)c2ccccc12	-29%	/	/	/	/	/
Cc1ccc(NC(=O)Cn2ccn3nc(-c4ccc(F)cc4)c(CO)c3c2=O)cc1Cl	30%	/	/	/	/	/
Cc1c(NC(=S)N/N=C\c2ccccc2O)c(=O)n(-c2ccccc2)n1C	-4%	-26%	-1%	21µM*	?	68
CCOc1cc(/C=C/C(=O)c2ccc(C)cc2)ccc1OCC(=O)N(C)C	-22%	?	-25%	21µM*	18µM*	-105*
CC(=O)O[C@]1(C(C)=O)CC[C@H]2[C@@H]3C[C@H](C)C4=CC(=O)CC[C@]4(C)[C@H]3CC[C@@]21C	1%	?	?	16µM*!	18µM*	?
O=C(O)c1cc(O)c2ccccc2c1O	71µM*	/	/	/	/	/
Cc1ccc2oc(=O)cc(C)c2c1	5%	/	/	/	/	/
O=C(CNc1ccccc1OC(F)F)N1CCNC1=O	-8%	/	/	/	/	/
COc1ccccc1C1CCN(C(=O)c2cccs2)CC1	13%	3%	0%	-19%	-11%	-53*
COc1ccccc1CNC(=O)c1oc2ccccc2c1C	1%	3%	11%	-12%	-29%	-13
Cc1ccccc1N=Cc1c(O)n(-c2nccs2)c(=O)c2ccccc12	-6%	13%	12%	?	?	-55*
CNC(=O)c1ccc(CN(C)C(=O)c2ccc(S(=O)(=O)NC3CC3)cc2)cc1	42%	/	/	/	/	/
CC(C)C(C)NC(=O)c1ccccc1Br (centres undefined)	3%	/	/	/	/	/
O=C(N/N=C/c1cccc([N+](=O)[O-])c1)c1cc(-c2ccc3c4c(cccc24)CC3)n[nH]1	-3%	-8%	-20%	?	?	-3
NC(=O)c1ccc(N2CCN(Cc3cnc(-c4ccco4)nc3)CC2)nc1	5%	/	/	/	/	/
Cc1cccc(C)c1C(O)c1ncc(-c2ccccc2F)[nH]1 (centres undefined)	-5%	5%	-10%	?	21µM*	22
Cc1ccc(-c2ccc3nnc(CNC(=O)c4ccn[nH]4)n3n2)cc1C	23%	/	/	/	/	/
COc1ccc(NC2=Nc3cccc4cccc2c34)cc1OC	?	-1%	-31%	26µM*	23µM*	?
CCC(Sc1nnc(-c2ccc(OC)c(OC)c2)c(-c2ccc(OC)c(OC)c2)n1)C(=O)NC1CCCC1 (centres undefined)	-14%	/	/	?	16µM*	/
CCCOc1ccc(-c2nc(C#N)c(NCc3ccccc3Cl)o2)cc1	50%	/	/	/	/	/
SMILES	12-LOX inh	HT1080 IDH1KD tx	HT1080NT lethal	TDP1 cell noCPT	TDP1 cell CPT	IL1B secr inh
CC(Oc1cccc(Cl)c1)C(=O)NCc1ccc(S(N)(=O)=O)cc1 (centres undefined)	-5%	-1%	10%	26µM*	?	13
CCCc1cc(NCCCCO)n2c(nc3ccccc32)c1C#N	0%	-13%	-11%	?	?	11
CCOC(=O)c1cnc(-n2nc(C)cc2C)nc1NC	-4%	?	7.1µM*	?	?	-14
CCCn1cnc2c(SCc3ccccc3F)nc(N)nc21	-5%	?	-19%	?	-28%	-23
COC(=O)c1ccc(Oc2nc(N3CCCCC3)nc(N3CCOCC3)n2)cc1	-8%	-10%	-10%	-20%	-23%	-55*
S=C(NCCC1=CCCCC1)Nc1ccc(Cl)cc1	-14%	7%	16%	21µM*	23µM*	11
O=C(NNC(=O)c1ccc(Br)cc1)c1ccncc1	4%	-2%	3%	-7%	1%	11
CC(=O)c1c(C(C)=O)c(C)n(-c2cccc([N+](=O)[O-])c2)c1C	1%	-4%	-6%	0%	0%	-5
CSCCC(c1nc2ccccc2[nH]1)n1c(=O)c(-c2cc3ccccc3[nH]2)nc2ccccc21 (centres undefined)	-24%	?	?	?	?	-17
COc1ccc(-c2nnc(SCC(=O)NC3CCCC3)nc2-c2ccc(OC)c(OC)c2)cc1OC	5%	/	/	21µM*	18µM*	/
O=C(N/N=C/c1cccnc1)C1CC1	25%	/	/	/	/	/
Cc1cccc(NC(=O)c2ccccc2O)c1C	-20%	-18%	?	?	21µM*	-61*
Cn1cc(C(=O)N/N=C/C(Br)=C\c2ccccc2)ccc1=O	0%	-28%	-9%	2.9µM*	2.3µM*	-98*
CCc1noc(-c2ccc(N(C)Cc3ccc(OC)cc3)c([N+](=O)[O-])c2)n1	-15%	/	/	5.8µM*	6.5µM*	/
CC(C)N(C(=O)CSc1nc2ccccc2n1Cc1ccccc1F)C(C)C	-8%	-29%	2%	16µM*	16µM*	-10
COc1cc(OC)c2c(C)cc(=O)oc2c1C(CCN1CCN(c2ccccc2)CC1)c1ccc2c(c1)OCO2 (centres undefined)	122%	-13%	-13%	21µM*	5.2µM*	48
O=C(N/N=C/c1cn(Cc2ccccc2)c2ccccc12)c1cc(O)cc(O)c1	0%	?	-19%	2%	-14%	?
CCCNc1ccc(-c2nc(-c3ccco3)no2)cc1[N+](=O)[O-]	?	/	/	-26%	-3%	/
O=C1NC2(CCOCC2)C(=O)N1CC(=O)N1CCCc2ccccc21	20%	/	/	/	/	/
CCOC(=O)C1CCN(c2ncnc3c2cnn3-c2ccc(OC)cc2)CC1	0%	-24%	-3%	-30%	-15%	17
COc1cc(C2CC(=O)Oc3cc(O)ccc32)cc(OC)c1OC (centres undefined)	-20%	6%	7%	-3%	2%	17
O=C(NCc1ccco1)C1CCN(C(=O)c2cc3sccc3n2Cc2ccc(F)cc2)CC1	7%	?	?	?	?	?
